PubChem BioAssay AID1159580 (chemical genetic matrix, 2015)
“And” between values parts separate entries of the source, which are not always exact repeats. Equal entries are not always repeated. The campaign covered roughly 5,500 compounds. About 2,000 (36%) were called active. Inconclusive results (about 18%) are left out. Cut-off read from the data, not from the text of the source: active = normalized growth mostly below about 0.91 (no sharp cut-off); inconclusive = no clear call, values can overlap the other calls; inactive = mostly above about 0.92. The list shows a part of the results.

Assay: chemical genetic growth profiling, strain panel (AID 1159580);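 note: tested at 20 µM; growth read once vehicle control cultures reached saturation at 30 °C; 1 = growth at the plate median or of vehicle wells; lower values mean less growth of the strain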
Details: S. cerevisiae deletion strains, growth OD

Measured: normalized growth

CC(=O)OCC(=O)[C@@]1(O)[C@H](OC(C)=O)CC2C3CCC4=CC(=O)C=C[C@]4(C)[C@@]3(F)[C@@H](O)C[C@@]21C (some centres not stated)
inactive: locus YAL013W, strain DEP1, active compounds read low 0.993 | locus YAL021C, strain ccr4, active compounds read low 0.982 | locus YAL026C, strain drs2, active compounds read low 0.959 | locus YAL030W, strain snc1, active compounds read low 0.995 | locus YBL061C, strain skt5, active compounds read low 1 | locus YBR009C, strain hhf1, active compounds read low 0.923 | locus YBR021W, strain FUR4, active compounds read low 0.986 | locus YBR023C, strain chs3, active compounds read low 0.981 | locus YBR171W, strain sec66, active compounds read low 0.985 | locus YBR229C, strain ROT2, active compounds read low 0.951 | locus YBR231C, strain swc5, active compounds read low 1.01 | locus YBR279W, strain paf1, active compounds read low 0.987 | locus YCL011C, strain gbp2, active compounds read low 0.947 | locus YCL016C, strain dcc1, active compounds read low 0.965 | locus YCL029C, strain bik1, active compounds read low 0.99 | locus YCL069W, strain vba3, active compounds read low 0.983 | locus YCR088W, strain abp1, active compounds read low 0.987 | locus YDL005C, strain med2, active compounds read low 0.993 | locus YDL035C, strain GPR1, active compounds read low 0.973 | locus YDL040C, strain nat1, active compounds read low 1 | locus YDL074C, strain BRE1, active compounds read low 0.947 | locus YDL101C, strain DUN1, active compounds read low 0.98 | locus YDL134C, strain PPH21, active compounds read low 0.994 | locus YDL185W, strain tfp1, active compounds read low 0.99 | locus YDL192W, strain arf1, active compounds read low 0.997 | locus YDR001C, strain nth1, active compounds read low 0.959 | locus YDR069C, strain doa4, active compounds read low 1.01 | locus YDR101C, strain arx1, active compounds read low 1.01 | locus YDR137W, strain rgp1, active compounds read low 0.98 | locus YDR159W, strain sac3, active compounds read low 0.923 | locus YDR162C, strain NBP2, active compounds read low 0.988 | locus YDR195W, strain ref2 1.03 | locus YDR297W, strain sur2, active compounds read low 0.987 | locus YDR318W, strain mcm21, active compounds read low 0.994 | locus YDR334W, strain swr1, active compounds read low 0.982 | locus YDR335W, strain msn5, active compounds read low 0.983 | locus YDR388W, active compounds read low 1 | locus YDR392W, strain spt3, active compounds read low 0.913 | locus YDR502C, strain sam2, active compounds read low 1 | locus YEL003W, strain gim4, active compounds read low 0.992 | locus YEL037C, strain rad23, active compounds read low 0.983 | locus YEL061C, strain CIN8 (second series), active compounds read low 0.973 | locus YEL061C, strain CIN8, active compounds read low 0.991 | locus YER015W, strain faa2, active compounds read low 1 | locus YER016W, strain bim1, active compounds read low 0.961 | locus YER110C, active compounds read low 0.974 | locus YER111C, strain swi4, active compounds read low 0.976 | locus YER155C, strain BEM2 (second series), active compounds read low 1.04 | locus YER155C, strain BEM2, active compounds read low 0.998 | locus YER167W, strain BCK2, active compounds read low 0.991 | locus YFR010W, strain ubp6, active compounds read low 0.983 | locus YGL078C, strain dbp3, active compounds read low 0.995 | locus YGL086W, strain mad1, active compounds read low 0.99 | locus YGL167C, strain pmr1, active compounds read low 0.998 | locus YGL173C, strain kem1, active compounds read low 1.01 | locus YGL227W, strain vid30, active compounds read low 0.979 | locus YGL240W, strain doc1, active compounds read low 1.02 | locus YGL248W, strain PDE1, active compounds read low 0.975 | locus YGL253W, strain hxk2, active compounds read low 0.964 | locus YGR135W, strain pre9, active compounds read low 0.997 | locus YGR252W, strain gcn5, active compounds read low 0.967 | locus YHR013C, strain ard1, active compounds read low 0.948 | locus YHR027C, strain rpn1, active compounds read low 0.966 | locus YHR030C, strain SLT2, active compounds read low 0.995 and 0.971 | locus YHR079C, strain IRE1 (second series), active compounds read low 1.01 | locus YHR079C, strain IRE1, active compounds read low 0.964 | locus YHR094C, strain hxt1, active compounds read low 1.01 | locus YHR129C, strain ARP1, active compounds read low 0.977 | locus YHR142W, strain chs7, active compounds read low 0.957 | locus YHR200W, strain rpn10, active compounds read low 0.997 | locus YIL066C, strain RNR3, active compounds read low 0.981 | locus YIL073C, strain SPO22, active compounds read low 1.02 | locus YIL125W, strain kgd1, active compounds read low 0.996 | locus YIR030C, strain dcg1, active compounds read low 0.989 | locus YJL092W, strain hpr5, active compounds read low 0.991 | locus YJL095W, strain BCK1 (second series), active compounds read low 0.986 | locus YJL095W, strain BCK1, active compounds read low 0.945 and 0.981 | locus YJL115W, strain asf1, active compounds read low 0.972 | locus YJL129C, strain trk1, active compounds read low 0.988 | locus YJL134W, strain LCB3, active compounds read low 0.993 | locus YJL154C, strain vps35, active compounds read low 0.986 | locus YJL164C, strain tpk1, active compounds read low 0.974 | locus YJL166W, strain qcr8, active compounds read low 1.04 | locus YJL168C, strain set2, active compounds read low 0.999 | locus YJL187C, strain SWE1 (second series), active compounds read low 0.975 | locus YJL187C, strain SWE1, active compounds read low 0.984 | locus YJR043C, strain POL32, active compounds read low 0.992
